# This is one part of a sample in which hits are shown more often than they occur.
# FECH block – blocks human mitochondrial ferrochelatase activity; P22830; purified FECH, Ni-mesoporphyrin absorbance 550 nm; calls only at 10 µM (by protocol); 20,000 tested, 3.3% active; AID 1671448;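 active = enzyme reaction rate more than 3 SD below the solvent-only control wells on the same plate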;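 also: lower slope than DMSO wells means FECH inhibition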
# Target sequence (P22830 whole entry, looked up): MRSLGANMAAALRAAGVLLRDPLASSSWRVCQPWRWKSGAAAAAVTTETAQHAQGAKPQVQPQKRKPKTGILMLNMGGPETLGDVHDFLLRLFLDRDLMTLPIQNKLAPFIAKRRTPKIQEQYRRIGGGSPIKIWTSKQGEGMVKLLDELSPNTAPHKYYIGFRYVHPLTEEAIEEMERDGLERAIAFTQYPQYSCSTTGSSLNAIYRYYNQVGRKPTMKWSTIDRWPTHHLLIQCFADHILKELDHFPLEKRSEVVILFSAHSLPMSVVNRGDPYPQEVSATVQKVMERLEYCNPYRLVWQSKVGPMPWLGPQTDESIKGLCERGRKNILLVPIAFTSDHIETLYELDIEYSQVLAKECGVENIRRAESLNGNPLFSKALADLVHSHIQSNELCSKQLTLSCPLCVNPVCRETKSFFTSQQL
# Numbers without * were called inactive; i = inactive; + = active, no number.
SMILES,FECH block
Cc1cc(Nc2ccc(OC(=O)c3ccc(C)c(C)c3)cc2)n2nc(-c3cccnc3)nc2n1,i
O=C(NC1CCc2ccccc21)c1nc[nH]c1C(=O)NCc1ccccn1 (stereo not given),+
COc1ccc(NS(=O)(=O)c2cc(N3C(=O)CCS3(=O)=O)ccc2OC)cc1OC,i
COc1ccc(N2C(=O)CCS2(=O)=O)cc1S(=O)(=O)N1CCc2ccccc2C1,i
CC(C)Cn1c(CNS(=O)(=O)c2cccc(Cl)c2)nc2cccnc21,i
CC(C)n1cnc2nc(CSc3ccccc3NC(=O)Cc3ccccc3)cc(=O)n21,i
CCCS(=O)(=O)N1CCN(Cc2nc3cccnc3n2-c2cccc(F)c2)CC1,i
CC(=O)c1cccc(NS(=O)(=O)c2cc(N3C(=O)CCS3(=O)=O)ccc2C)c1,i
Cc1ccc(Nc2nc(NC3CCCCCC3)nc3c2cnn3-c2ccccc2)cc1,i
Cc1cc(NC(=O)CC(C)(C)C)n(-c2ncnc3c2cnn3-c2cccc(Cl)c2)n1,i
O=C(Nc1nc2n(n1)C(c1ccc(Cl)cc1)C=C(c1ccccc1)N2)c1cccnc1 (stereo not given),+
CC(C)c1nccn1CCCNC(=O)c1cnccn1,i
CC[C@@]1(C(=O)O)C[C@H](C(=O)NCc2ccoc2)[C@H](c2ccc(OC)cc2)N1C,i
CCOc1ccc(-c2ccnc(CC3CCN(C)CC3)n2)cc1C(=O)O,i
COc1cccc(NCc2cc(=O)n3[nH]c(NCc4ccccc4)nc3n2)c1,i
COc1ccc(S(=O)(=O)N2CCN(c3nc(C)cc(Nc4ccccc4)n3)CC2)cc1C,i
CCOc1ccc(S(N)(=O)=O)cc1-c1nc(CC)no1,i
CS(=O)(=O)CC(=O)N1CCN(C2Cc3ccccc3C2)CC1,i
NCCc1nc(NCc2ccccc2Cn2cccn2)c2ccccc2n1,i
Cc1ccc(OCC(=O)Nc2cc(C)nn2-c2ncnc3c2cnn3-c2ccc(Cl)cc2)cc1,i
Cc1ccccc1NCc1nc2nc(C)c(Cc3ccc(Cl)cc3)c(=O)n2[nH]1,i
O=c1cc(CN2CCCCC2)nc2nc(NCc3ccccc3)[nH]n12,i
CCCc1cc(=O)n2[nH]c(CNc3ccccc3CC)nc2n1,+
Cc1cccc(OCC(=O)Nc2cccc(OCc3cc(=O)n4ccc(C)cc4n3)c2)c1,i
Cc1cc(C)n2nc(CN(c3ccc(F)cc3)S(=O)(=O)c3ccccc3)nc2n1,i
SMILES,FECH block
CN(C)c1ccc(CNC(=O)CN2C(=O)c3cccnc3Sc3ccccc32)cc1,+
COc1ccc(-n2c(CN3CCN(S(=O)(=O)c4ccc(Br)cc4)CC3)nc3cccnc32)cc1,i
Cc1nc2cccnc2n1C1CCN(S(=O)(=O)c2cccc(Cl)c2)CC1,i
COc1cccc(Cn2c(CNC(=O)c3ccc(OC)c(OC)c3)nc3cccnc32)c1,i
Cc1ccccc1-c1nc2nc(CNc3c(C)cccc3C)cc(=O)n2[nH]1,i
CCCc1cc(=O)n2[nH]c(CNc3ccccc3OC)nc2n1,+
O=C(NCc1cccnc1Oc1ccc(F)c(F)c1)[C@H](O)c1ccccc1,i
Cc1cc(C)n2nc(CN(c3ccc(F)cc3)S(=O)(=O)c3ccc(Cl)cc3)nc2n1,i
CC(C)(C)c1ccc(-c2nc3nc(CN4CCN(c5ccc(F)cc5)CC4)cc(=O)n3[nH]2)cc1,i
Cc1ccc(C2(O)CCN(Cc3ccc4onc(C)c4c3)CC2)nc1,i
COCCn1c(CNC(=O)c2ccc(OC)cc2OC)nc2cccnc21,i
O=C(CN1c2ccc(F)cc2-c2ccccc2S1(=O)=O)NCCCN1CCOCC1,i
Cc1ccc(N2C(=O)CCS2(=O)=O)cc1S(=O)(=O)N1CCN(c2ccccc2F)CC1,+
COCC1(C(=O)NC(c2cc(C)ccn2)C2CC2)CCC1 (stereo not given),i
Cc1ccsc1C(=O)Nc1ccccc1Sc1c(C)c(C)nc2nc(-c3ccccc3)nn12,i
Cc1ccc(C2=CC(c3ccccc3Cl)n3nc(NC(=O)c4cccc(C)c4)nc3N2)cc1 (stereo not given),i
CCc1nc2nc(C)c(NC(=O)Nc3cccc(C)c3)c(=O)n2[nH]1,i
NS(=O)(=O)c1ccc(NC(=O)c2ccc(-c3nc(-c4ccccc4)no3)cc2)cc1,i
CCC1CN(C(=O)c2ccc3[nH]c(=O)[nH]c3c2)CCC(=O)N1Cc1ccccc1 (stereo not given),i
Cc1cc(C)n2nc(CN(C(=O)CC(C)C)c3ccccc3)nc2n1,i
O=c1c(-c2ccc3c(c2)CCCC3)c(N2CCc3ccccc3C2)c1=O,i
CCn1ncnc1C(C)NC(=O)c1c(C)nc2ncccn12 (stereo not given),i
CC(CN(C)C(C)C)C(=O)N1CCc2onc(-c3ccc4c(c3)OCO4)c2C1 (stereo not given),i
COc1ccc(OC)c(Nc2c(-c3ccc4c(c3)CCCC4)c(=O)c2=O)c1,i
Cc1ccc(CNC(=O)CN2CCCN(Cc3ccccc3)S2(=O)=O)cc1,i
SMILES,FECH block
Cc1nn(-c2cc(N3CCCC3)ncn2)c(C)c1CCC(=O)NC1CCCCCC1,i
CCCN(CCC)CCNC(=O)c1cccn1-c1nnc(N2CCCCC2)s1,i
CCCc1cc(=O)n2[nH]c(CNc3ccccc3)nc2n1,+
Cc1cccc(N2CCN(C(=O)c3nc4ccccc4n(C)c3=O)CC2C)c1 (stereo not given),+
COc1ccc(S(=O)(=O)NCc2nc3cccnc3n2Cc2ccccc2)cc1OC,i
COC(=O)c1ccc(OC)c(CN2CCN(Cc3ccc(F)cc3Cl)S2(=O)=O)c1,i
COC(=O)c1c(NC(=O)C2CCCCC2)sc2c1CCN(Cc1ccccc1)C2,i
CCCc1cc(=O)n2[nH]c(CNc3ccccc3OCC)nc2n1,i
O=C(c1cc(=O)n(-c2ccccc2)[nH]1)N1CCCC(c2ccn[nH]2)C1 (stereo not given),i
Cc1ccc(C2=CC(c3ccccc3Cl)n3nc(NC(=O)c4cccc(Cl)c4)nc3N2)cc1 (stereo not given),+
CCCc1c(C)nc2ncnn2c1Sc1ccc(NS(=O)(=O)c2ccc(C)cc2C)cc1,i
CC(=O)c1ccc(NC(=O)Cn2c(C(=O)OC(C)C)cc3ccsc32)cc1,+
CCOc1ccccc1C(=O)Nc1ccccc1SCc1cc(=O)n2c(ncn2C(C)C)n1,i
O=c1cc(CN2CCN(CCO)CC2)nc2nc(NCc3ccc(Cl)cc3)[nH]n12,i
CN1CC2(CCN(C(=O)CCS(=O)(=O)c3ccccc3)C2)OC1=O (stereo not given),i
CN(CCC(=O)Nc1nnc(C2CC2)s1)Cc1nc2ccc(F)cc2[nH]1,i
CCc1cc(CN(C)C(=O)c2cn3c4c(cccc4c2=O)CC3)on1,+
COc1ccccc1CNS(=O)(=O)c1ccc(N2C(=O)CCS2(=O)=O)cc1,i
CC(C)(C)c1ccc(-c2nc3nc(CNc4ccc(F)cc4)cc(=O)n3[nH]2)cc1,+
O=C(Cc1ccsc1)N(C/C=C/c1ccccc1)CCO,i
CCc1c(C)nc2ncnn2c1Sc1ccc(NC(=O)Nc2ccc(C)c(F)c2)cc1,+
CO[C@H]1CN(C(C)C)C[C@@H]1Nc1nc(-c2ccccc2)nc2c1CCNC2,i
O=C(NC1CCCCC1)c1nc[nH]c1C(=O)NC1CCc2ccccc21 (stereo not given),+
O=C(CCCN1C(=O)c2cccnc2Sc2ccccc21)Nc1cc(-c2cccc(Cl)c2)no1,i
Cc1noc(C)c1C(=O)N1CC[C@@H](c2ccc3ccccc3c2)[C@H](O)C1,i
CCCc1cc(=O)n2[nH]c(CNc3ccc(F)cc3)nc2n1,+
Cc1ccc(NC(=O)C2CCCN(c3ncnc4c3nc3n4CCCCC3)C2)c(C)c1 (stereo not given),i
CC(C)(C)NC(=O)c1ccccc1NC(=O)CN1c2ccc(F)cc2-c2ccccc2S1(=O)=O,i

# From PubChem BioAssay
